19 molecules from the supplement of paper PMC13380429 can be followed below.

The assay deals with Vero E6 infected with SARS-CoV-2. Description: inhibition of SARS-CoV-2 cytopathic effect; higher = more antiviral protection, active = above 15. Particulars: 48 h. Background: Protection from cytopathic effect is a common read-out in antiviral testing.

Values without a mark were called inactive.

`Cc1cc(C(C)(C)C)c(O)c(C)c1CC1=NCCN1` [oxymetazoline]: the “inhibition of SARS-CoV-2 cytopathic effect” value (“inhibition” below) was 0.98% (1 nM); 1.83% (8.33 nM); 1.85% (100 nM); 1.64% (833.33 nM); 0.31% (10000 nM).
Take `CNC(=O)[C@H](Cc1c[nH]c2ccccc12)NC(=O)[C@@H](CC(=O)NO)CC(C)C` [ilomastat]: the “inhibition” value is, setting by setting: (1 nM) 3.69%; (8.33 nM) 1.87%; (100 nM) -1.16%; (833.33 nM) 2.15%; (10000 nM) -0.18%.
With `COc1cc(C(=O)N2CCC(N3CCN(C)CC3)CC2)ccc1Nc1ncc2c(n1)N(C)c1ccccc1C(=O)N2C`, the “inhibition” value (1 nM) is 0.64%; the “inhibition” value (8.33 nM) was -0.23%; the “inhibition” value (100 nM) is 2.57%; the “inhibition” value (833.33 nM) is 1.89%; the “inhibition” value (10000 nM) is -6.43%.
In the same order, the values of `CC[C@H](NC(=O)c1c(C)c(-c2ccccc2)nc2ccccc12)c1ccccc1` are 1.87%, 4.53%, 5.18%, 3.05% and -2.21%.
For the molecule `COc1ccc(C(=O)c2ccccc2)c(O)c1` [oxybenzone], the “inhibition” value is 0.11% (1 nM); 2.31% (8.33 nM); 0.71% (100 nM); 0.2% (833.33 nM); 0.65% (10000 nM).
Turning to `[O-][n+]1ccccc1[S-].[O-][n+]1ccccc1[S-].[Zn+2]` [pyrithione-zinc], the “inhibition” value runs as follows: (1 nM) 1.44%; (8.33 nM) 0.32%; (100 nM) 1.01%; (833.33 nM) 29.9% (active); (10000 nM) -21.9%.
Take `CS(=O)(=O)c1cccc(CNc2nc(Nc3ccc4c(c3)CCC(=O)N4)ncc2C(F)(F)F)c1`: the “inhibition” value is -1.14% (1 nM); -1.29% (8.33 nM); 0.06% (100 nM); 1.33% (833.33 nM); -3.75% (10000 nM).
In the same order, the values of `O=C(Nc1cnn2ccc(N3CCC[C@@H]3c3cc(F)ccc3F)nc12)N1CC[C@H](O)C1` [larotrectinib] are 1.44%, 4.14%, 3.48%, -0.49% and 2.41%.
As to `CCC(=O)O[C@@H](O[P@@](=O)(CCCCc1ccccc1)CC(=O)N1C[C@H](C2CCCCC2)C[C@H]1C(=O)O)C(C)C` [fosinopril], the “inhibition” value was -0.77% (1 nM); 0.8% (8.33 nM); 2.37% (100 nM); 1.19% (833.33 nM); 3.18% (10000 nM).
Turning to `CCOC(=O)[C@H](CCc1ccccc1)N[C@@H](C)C(=O)N1Cc2cc(OC)c(OC)cc2C[C@H]1C(=O)O` [moexipril], the “inhibition” value is -1.91% (1 nM); 1.34% (8.33 nM); -0.63% (100 nM); -0.22% (833.33 nM); 0.1% (10000 nM).
On to `Oc1cccc(-c2nc(N3CCOCC3)c3oc4ncccc4c3n2)c1`, for which the “inhibition” value by setting is: (1 nM) -0.17%; (8.33 nM) 0.46%; (100 nM) -0.59%; (833.33 nM) -6.22%; (10000 nM) -7.96%.
For the molecule `N=C(N)NC(=N)Nc1ccccc1` [1-phenylbiguanide], the “inhibition” value is -1.07% (1 nM); -0.09% (8.33 nM); 0.97% (100 nM); 1.34% (833.33 nM); -1.5% (10000 nM).
For `CC1=C(/C=C/C(C)=C/C=C/C(C)=C/C=O)C(C)(C)CCC1` [retinaldehyde], the “inhibition” value is -0.27% (1 nM); 1.56% (8.33 nM); 3.22% (100 nM); 6.75% (833.33 nM); 10.4% (10000 nM).
In the same order, the values of `Cc1c(C(N)=O)cc([N+](=O)[O-])cc1[N+](=O)[O-]` [dinitolmide] are -1.43%, 2.03%, 1.29%, -2.22% and -3.59%.
Consider `COc1ccc(CNCc2cccc3ccccc23)cc1`, for which the “inhibition” value is, setting by setting: (1 nM) -2.74%; (8.33 nM) -2.35%; (100 nM) -0.58%; (833.33 nM) -2.06%; (10000 nM) -0.83%.
On the same counts, the results for `CCC[C@@H]1C[C@@H](C(=O)N[C@@H]([C@H]2O[C@H](SC)[C@H](O)[C@@H](O)[C@H]2O)[C@H](C)Cl)N(C)C1` are 0.61%, -0.55%, -0.83%, -2.28% and -4.1%.
As for `Nc1ncnc2c1nc(Br)n2[C@@H]1O[C@@H]2COP(=O)(O)O[C@H]2[C@H]1O` [8-bromo-cAMP], the “inhibition” value (1 nM) was 2.13%; the “inhibition” value (8.33 nM) is 0.61%; the “inhibition” value (100 nM) was 1.53%; the “inhibition” value (833.33 nM) was -1.33%; the “inhibition” value (10000 nM) is -0.37%.
On the same counts, the results for `CC(C)c1ccc2c(c1)CC[C@H]1[C@](C)(CN)CCC[C@]21C` [lylamine] are -2.24%, 0.4%, 0.03%, -2.43% and -18.1%.
Take `O=c1[nH]cnc2nc[nH]c12` [hypoxanthine]: the “inhibition” value runs as follows: (1 nM) 4.22%; (8.33 nM) 2.78%; (100 nM) 1.76%; (833.33 nM) 0.21%; (10000 nM) 2.46%.
